Experimental data reported in PubChem BioAssay (Tox21).
Values joined by “and” are separate entries in the source; they are usually repeats but may differ in a detail not shown here. Equal entries are not always repeated. Records with an inconclusive call do not appear. Entries that show only a call come without a potency. Some compounds were tested as several samples or in several runs, with calls that do not always agree. Active and inactive are the calls of the source. Calls follow the shape of the dose curve; as a rule, active = well fitted curve in the direction sought with a large enough effect in the repeat runs; inconclusive = weak or mixed curves; inactive = no such curve, though single readings can be large; an effect the other way counts as inactive or inconclusive.

How the values were obtained:
[1] = A CellTox Green Cytotoxicity Assay to monitor cytotoxicity in HEK293 cells - 40 hour (AID 1224871); conditions: CellTox Green fluorescence; series mostly up to 76.8 µM; also: nearly all actives have a fitted effect of over 45% in size; also: potency is read from the fitted curve at half-maximal effect
Summary of the method: (§1)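 Cells (HEK293, 600/well) and dye reagent are dispensed together. After 5 h at 37 C, 23 nL compound is pinned in. Plates stay at 37 C for 40 h with fluorescence read at 0h, 8h, 16h, 24h, 32h and 40h.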

[2] = qHTS RealTime-Glo MT Cell Viability Assay in HEK293 cells - 16 hour (AID 1224872); conditions: RealTime-Glo luminescence; series mostly up to 76.8 µM; also: nearly all actives have a fitted effect of over 50% in size; also: potency is read from the fitted curve at half-maximal effect
Summary of the method: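 Assay medium contained NanoLuc luciferase plus cell-permeant prosubstrate, added with HEK293 cells at 600 cells/well. After 5 h at 37 C/5% CO2 compounds were added; plates stayed at 37 C for 40 h with serial luminescence reads.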

[3] = qHTS RealTime-Glo MT Cell Viability Assay in HepG2 cells - 8 hour (AID 1224873); conditions: RealTime-Glo luminescence; series mostly up to 76.8 µM; also: nearly all actives have a fitted effect of over 55% in size
Summary of the method: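 HepG2 cells (600/well) mixed with RealTime-Glo MT reagent, settled 5 h at 37 C/5% CO2 before compound addition. Nonlytic NanoLuc luminescence from viable-cell prosubstrate reduction read repeatedly during 40 h treatment at 37 C.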

[4] = qHTS RealTime-Glo MT Cell Viability Assay in HEK293 cells - 40 hour (AID 1224874); conditions: RealTime-Glo luminescence; max response: stronger effect = lower value; also: nearly all actives have a fitted effect of over 50% in size; also: potency is read from the fitted curve at half-maximal effect
Summary of the method: (§2)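 Real-time viability in HEK293: signal arises when living cells convert a prosubstrate for NanoLuc in the medium, so luminescence tracks viable cell number. Compound (23 nL, DMSO) added 5 h post-seeding; kinetic reads at 0–40 h, 37 C.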

[5] = A CellTox Green Cytotoxicity Assay to monitor cytotoxicity in HEK293 cells - 24 hour (AID 1224875); conditions: CellTox Green fluorescence; series mostly up to 76.8 µM; also: nearly all actives have a fitted effect of over 45% in size; also: potency is read from the fitted curve at half-maximal effect
Summary of the method: as §1

[6] = qHTS RealTime-Glo MT Cell Viability Assay in HepG2 cells - 32 hour (AID 1224877); conditions: RealTime-Glo luminescence; series mostly up to 76.8 µM; also: nearly all actives have a fitted effect of over 55% in size; also: potency is read from the fitted curve at half-maximal effect
Summary of the method: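 qHTS, HepG2, 600 cells/well, RealTime-Glo (NanoLuc + prosubstrate) added with cells; 5 h preincubation; DMSO compound addition; 37 C; luminescence at 0/8/16/24/32/40 h.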

[7] = A CellTox Green Cytotoxicity Assay to monitor cytotoxicity in HepG2 cells - 24 hour (AID 1224878); conditions: CellTox Green fluorescence; series mostly up to 76.8 µM; also: nearly all actives have a fitted effect of over 45% in size; also: potency is read from the fitted curve at half-maximal effect
Summary of the method: (§3)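 Cells and non-lytic dye reagent are dispensed together (600 HepG2 cells/well) and incubated 5 h before DMSO compound transfer. Kinetic fluorescence is then recorded in the same wells during 40 h at 37 C.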

[8] = A CellTox Green Cytotoxicity Assay to monitor cytotoxicity in HepG2 cells - 40 hour (AID 1224879); conditions: CellTox Green fluorescence; series mostly up to 76.8 µM; also: nearly all actives have a fitted effect of over 40% in size; also: potency is read from the fitted curve at half-maximal effect
Summary of the method: as §3

[9] = qHTS RealTime-Glo MT Cell Viability Assay in HEK293 cells - 0 hour (AID 1224880); conditions: RealTime-Glo luminescence; series mostly up to 76.8 µM; also: top concentration of the series differs between compounds; nearly all actives have a fitted effect of over 45% in size
Summary of the method: as §2

[10] = A CellTox Green Cytotoxicity Assay to monitor cytotoxicity in HepG2 cells - 16 hour (AID 1224876); conditions: CellTox Green fluorescence; series mostly up to 76.8 µM; also: nearly all actives have a fitted effect of over 45% in size; also: potency is read from the fitted curve at half-maximal effect
Summary of the method: as §3

SMILES	Potency [1]	Potency [2]	outcome [3]	max response [4]	Potency [5]	Potency [6]	Potency [7]	Potency [8]	outcome [9]	Potency [10]	Potency [4]
Cc1ccc(S(=O)(=O)N[C@@H](CCCCN)C(=O)CCl)cc1	inactive	inactive	inactive	2.57% (inactive)	inactive	inactive	inactive	inactive	inactive		
C=C(Cl)CCl	inactive	inactive		-1.15% (inactive)	inactive		inactive	inactive		inactive	
N=C(N)[Se]	inactive	inactive		-7.73% (inactive)	inactive	inactive	inactive	inactive	inactive	inactive	
COP(=O)(O)OC	inactive	inactive	inactive	-2.51% (inactive)	inactive	inactive	inactive	inactive	inactive		
CNC(=O)O/N=C(/CSC)C(C)(C)C	inactive	inactive		-0.61% (inactive)	inactive	inactive	inactive	inactive	inactive	inactive	
CCc1ccc(C2CCNCC2)cc1	inactive	inactive		7.03% (inactive)	inactive	inactive	inactive	inactive		inactive	
C/C=C/CC#N	56.2 µM (active)	inactive	inactive	9.52% (inactive)		inactive	inactive	inactive	inactive	inactive	
Cc1ccc(-c2nc3ccc(C)cn3c2CC(=O)N(C)C)cc1	inactive	inactive	inactive		inactive	inactive	inactive	inactive	inactive	inactive	
C=CC=O	inactive	inactive	inactive		inactive	inactive	inactive	inactive	inactive	inactive	
CC(Cl)(Cl)Cl	inactive	inactive		-1.28% (inactive)	inactive	inactive	inactive	inactive	inactive	inactive	
BrCC1CO1 (stereo not drawn)	inactive	inactive		5.87% (inactive)	inactive	inactive	inactive	inactive	inactive	inactive	
CCOC(=O)c1ncn2c1CN(C)C(=O)c1c(I)cccc1-2	inactive	inactive		1.2% (inactive)	inactive	inactive	inactive	inactive	inactive	inactive	
CCOC(=O)COc1ccc(Cl)cc1Cl	inactive	inactive	inactive	-3.04% (inactive)	inactive	inactive	inactive	inactive	inactive		
CCNc1nc(Cl)nc(NC(C)(C)C)n1	inactive	inactive		-11% (inactive)	inactive	inactive	inactive	inactive		inactive	
C=CCCC#N	inactive	inactive		6.33% (inactive)	inactive	inactive	inactive	inactive	inactive	inactive	
CCOC(=O)Nc1cccc(OC(=O)Nc2ccccc2)c1	inactive	inactive	inactive		inactive	inactive			inactive	inactive	
C=C(C)[C@H]1CN[C@H](C(=O)O)[C@H]1CC(=O)O	inactive	inactive		0.763% (inactive)	inactive	inactive	inactive	inactive		inactive	
C[C@H]1CCCC(=O)CCC/C=C/c2cc(O)cc(O)c2C(=O)O1	inactive	37.5 µM (active)			inactive	inactive	inactive		inactive	inactive	21.1 µM (active)
Clc1ccc(C(Cl)(Cl)Cl)cn1	34.7 µM (active)	inactive		1.5% (inactive)	34.7 µM (active)	inactive	inactive	inactive	inactive	inactive	
O=[N+]([O-])c1cccc(CCl)c1	inactive	inactive		6.77% (inactive)	inactive	inactive	inactive	inactive	inactive	inactive	
CC(C)(N)Cc1ccc(Cl)cc1	inactive	inactive		6.61% (inactive)	inactive		inactive	inactive		inactive	
O=C(NC(=O)c1c(F)cccc1F)Nc1cc(Cl)c(F)c(Cl)c1F	inactive		inactive	-0.171% (inactive)	inactive	inactive	inactive	inactive		inactive	

SMILES	Potency [1]	Potency [2]	outcome [3]	max response [4]	Potency [5]	Potency [6]	Potency [7]	Potency [8]	outcome [9]	Potency [10]	Potency [4]
CCC(C(N)=O)N1CCCC1=O (stereo not drawn)	inactive	inactive		6.54% (inactive)	inactive		inactive	inactive	inactive	inactive	
CC[C@@H](CO)NC(=O)[C@@H]1C=C2c3cccc4[nH]cc(c34)C[C@H]2N(C)C1	inactive		inactive	1.11% (inactive)	inactive	inactive	inactive	inactive	inactive	inactive	
COC(=O)c1ccccc1CS(=O)(=O)NC(=O)Nc1nc(OC)cc(OC)n1	inactive		inactive	1.53% (inactive)	inactive	inactive	inactive	inactive	inactive	inactive	
CN1COCN(Cc2cnc(Cl)s2)/C1=N\[N+](=O)[O-]	inactive	inactive		7.06% (inactive)	inactive		inactive	inactive	inactive	inactive	
CON(C)C(=O)Nc1ccc(Br)cc1	inactive		inactive	-9.38% (inactive)	inactive		inactive	inactive	inactive	inactive	
CC1=C2[C@H]3OC(=O)[C@@H](C)[C@@H]3CC[C@@]2(C)C=CC1=O	inactive		inactive	10.1% (inactive)	inactive	inactive	inactive	inactive	inactive	inactive	
O=C1C2CC=CCC2C(=O)N1SC(Cl)(Cl)Cl (stereo not drawn)	6.81 µM (active)	3.83 µM (active)				inactive and 21.5 µM (active)	inactive and 12.1 µM (active)	inactive and 10.8 µM (active)	inactive	inactive and 42.9 µM (active)	43.5 µM (active) and 3.41 µM (active)
ClCCCCl	inactive	inactive		9.81% (inactive)	inactive		inactive	inactive	inactive	inactive	
CCOC(=O)C(SP(=S)(OC)OC)c1ccccc1 (stereo not drawn)	inactive		inactive	-6.34% (inactive)	inactive	inactive	inactive	inactive	inactive	inactive	
C1CN2CCC1CC2	inactive	inactive		0.665% (inactive)	inactive	inactive	inactive	inactive	inactive		
COC(=O)c1ccc(CBr)cc1	inactive	inactive		3.15% (inactive)	inactive	inactive	inactive	inactive	inactive		
CC[C@H](N)c1ccccc1	inactive		inactive	5.02% (inactive)	inactive	inactive	inactive	inactive		inactive	
[O-][Br+2]([O-])O	inactive		inactive	3% (inactive)	inactive	inactive	inactive	inactive	inactive	inactive	
COP(=O)(OC)O/C(C)=C/C(=O)N(C)C	inactive	inactive		13.5% (inactive)	inactive		inactive	inactive	inactive		
COc1cccc([C@@]2(O)CCCC[C@@H]2CN(C)C)c1	inactive		inactive	0.459% (inactive)	inactive	inactive	inactive	inactive	inactive	inactive	
CCCCCCCCBr	inactive		inactive	2.41% (inactive)	inactive	inactive	inactive	inactive	inactive	inactive	
COc1ccccc1OC	inactive		inactive	0.0799% (inactive)	inactive	inactive	inactive	inactive		inactive	
CCNc1nc(NCC)nc(SC)n1	inactive		inactive	-13.3% (inactive)	inactive	inactive	inactive	inactive	inactive	inactive	
CCC1(c2ccccc2)CCC(=O)NC1=O (stereo not drawn)	inactive		inactive	-2.24% (inactive)	inactive	inactive	inactive	inactive	inactive	inactive	
CCC(CC)(CNC(=O)CCCO)c1cccc(OC)c1	inactive		inactive	4.41% (inactive)	inactive	inactive	inactive	inactive	inactive	inactive	
ClCCCCCCCl	inactive	inactive		5.82% (inactive)	inactive		inactive	inactive	inactive		
